Screening results from PubChem BioAssay.
S-ASM inh = Inhibitors of Secretory Acid Sphingomyelinase (S-ASM): qHTS | placental ASM, HMU-PC fluorogenic substrate, 60 min | Potency, µM (series often up to 57.5 µM), most hits filed as inhibitors | 0.006% of 340,000 active | AID 504937, 2011
Target sequence (P17405 47-631 limits assumed): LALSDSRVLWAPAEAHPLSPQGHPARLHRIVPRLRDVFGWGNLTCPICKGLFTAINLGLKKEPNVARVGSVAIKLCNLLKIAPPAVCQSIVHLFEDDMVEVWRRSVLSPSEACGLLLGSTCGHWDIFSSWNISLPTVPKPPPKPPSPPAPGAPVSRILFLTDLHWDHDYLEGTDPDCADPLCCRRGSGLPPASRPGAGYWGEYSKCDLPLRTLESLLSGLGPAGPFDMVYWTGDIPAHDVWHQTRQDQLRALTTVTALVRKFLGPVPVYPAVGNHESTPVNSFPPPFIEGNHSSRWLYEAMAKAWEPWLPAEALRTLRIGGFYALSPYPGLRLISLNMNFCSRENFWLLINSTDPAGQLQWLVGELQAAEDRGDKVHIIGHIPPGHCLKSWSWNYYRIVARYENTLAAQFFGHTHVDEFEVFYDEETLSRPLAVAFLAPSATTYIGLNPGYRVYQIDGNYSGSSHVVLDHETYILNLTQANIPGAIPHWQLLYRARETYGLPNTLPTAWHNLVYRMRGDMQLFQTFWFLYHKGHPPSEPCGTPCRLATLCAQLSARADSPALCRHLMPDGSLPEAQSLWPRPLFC
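Fluorogenic HMU-PC substrate (9 uM final) is turned over by placental ASM in 60 min at 37 C after a 10 min compound preincubation. Reaction ended by alkaline stop (pH 10), with fluorescence read at 386/447 nm.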
PINK1 modulator = A Quantitative High throughput Screen to Identify Chemical Modulators of PINK1 Expression. 0.2% of 410,000 active. PINK1 immunofluorescence, high-content cytometry, 24 h. Potency, µM (titrated, usually from 76.6 µM), most hits filed as activators; active = well fitted activation curve with a large enough effect; inconclusive = small, poorly fitted or top-dose-only effect; cell line not stated here; also: nearly all actives have a fitted effect of over 65% in size
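Fluorescence from anti-PINK1 antibody, together with nuclear and cell stains, was scanned on a laser-scanning cytometer. Before staining, stable-line cells were incubated 24 hours with compounds at 5 concentrations; primary antibody 12 h at 10 degrees C.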
CCT modulator = High-Throughput Screening for Modulators of Cytosolic Chaperonin Activity; 0.3% of 360,000 active; purified chaperonin ATPase assay, HTRF ADP detection, 30 min; activity change, % (concentration not given with the values), hits read low; in the data active = activity change below about -30%
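First, chaperonin was dispensed at 40 nM or 20 nM final depending on batch activity. Next, compounds were pinned at 76 uM and ATP added at 10 uM. After 30 min at 37 °C, ADP detection reagents ran 30 min at ambient temperature.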
Mm-Cpn inhibitor = Inhibitors of TCP-1 ring complex (TRiC) of Methanococcus maripaludis (MmCpn): qHTS; purified Mm-Cpn ATPase, ADP Transcreener TR-FRET; Potency, µM (titrated, usually from 76.9 µM), most hits filed as inhibitors; 0.031% of 330,000 active; AID 504842, 2011; also: nearly all actives have a fitted effect of over 80% in size
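Purified archaeal chaperonin (25 nM final) was preincubated with compound for 10 min at 37°C, then ATP (10 uM final) was added for 30 min at 37°C in Tris pH 7.4/KCl/MgCl2/DTT buffer. ADP was quantified by HTRF Transcreener TR-FRET.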
ALOX12 inh = Primary qHTS assay for inhibitors of human arachidonate 12S-lipoxygenase (ALOX12): Round 2. AID 1671190, 2021. Potency, µM (series often up to 108 µM), actives largely listed as inhibitors. purified 12hLO, xylenol orange hydroperoxide absorbance. 1.1% of 580,000 active
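Purified human 12hLO at 150 nM in 25 mM Hepes, 0.01% Triton X-100, pH 7.0, preincubated 15 min at room temperature with compound. Reaction started with 40 uM arachidonic acid, 30 min at room temperature. Hydroperoxide measured by Fe-xylenol orange, 573/405 nm absorbance ratio.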
p53 reactivation = qHTS assay for re-activators of p53 using a Luc reporter | H1299 p53-A138V BP100-luciferase reporter, luminescence, 24 h | Potency, µM (doses to about 92.2 µM), hits mostly activators | 0.063% of 320,000 active; also: nearly all actives have a fitted effect of over 45% in size
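p53-null H1299 cells stably carrying temperature-sensitive p53-A138V and a BP100-luciferase reporter were pinned with compounds (4-point, 1:5 series) and held 24 hrs at 37 deg C. Luminescence was read 10 min after detection reagent.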
A number is an active result; i = inactive; ? = inconclusive; nt = not tested or not shown; ! = not active in a repeat. In the library only some 1.4% were active in any assay of this set; here they are far more common. Unless noted, calls follow the shape of the dose curve; as a rule, active = well fitted curve in the direction sought with a large enough effect; inconclusive = small, poorly fitted or top-dose-only effect, or another doubt; inactive = no such curve, though single readings can be large; an effect the other way counts as inactive or inconclusive.

SMILES	S-ASM inh	PINK1 modulator	CCT modulator	Mm-Cpn inhibitor	ALOX12 inh	p53 reactivation
Cn1c(=O)c2c(ncn2CCC(=O)Nc2ccccc2F)n(C)c1=O	nt	nt	nt	nt	i	nt
CC(C(=O)N(C)CC(=O)Nc1ccccc1C(F)(F)F)N1CCN(Cc2ccccc2)CC1 (centres undefined)	nt	nt	nt	nt	i	nt
CC1(C)SC(=S)N(/N=C/c2ccccc2)C1N(O)C(=O)Nc1ccc([N+](=O)[O-])cc1 (centres undefined)	i	32µM	i	i	i	i
COc1ccc(C2SCc3cc(C)c(C)cc3CS2)cc1	nt	nt	nt	nt	i	nt
CN(C(=O)Cn1nc(-c2ccc(Cl)cc2)ccc1=O)C1CCS(=O)(=O)C1 (centres undefined)	nt	nt	nt	nt	i	nt
O=C(c1ccccc1)c1ccccc1N1C(=O)C=CC1=O	i	i	i	i	7.9µM	i
CCOC(=O)C1CCCN(C(=O)c2ccc(C)c(NC(=O)C3=C(C)OCCS3)c2)C1 (centres undefined)	i	i	-66	i	i	i
Cc1sc(-c2nc(-c3cccc(F)c3)no2)cc1S(=O)(=O)Nc1ccc(F)cc1	nt	nt	nt	nt	i	nt
Cc1ccccc1C(C)NC(=O)CSc1nc2cc([N+](=O)[O-])ccc2o1 (centres undefined)	nt	nt	nt	nt	25µM	nt
O=C(Nc1ccc(N2CCCC2)cc1)c1cccc(-c2cc3ccccc3oc2=O)c1	i	i	i	i	11µM	i
CCCCN(CCCC)Cc1cc(=O)oc2ccc3ccccc3c12	nt	i	i	nt	35µM	nt
O=C(CCS(=O)(=O)c1ccc2c(c1)NC(=O)CO2)NCCc1ccccc1	i	i	i	i	i	i
O=C(NC1CC1)c1cc(-c2ccccc2)nc2ccccc12	nt	nt	nt	nt	i	nt
CNC(=O)N(O)C1N(/N=C/c2ccc(N(C)C)cc2)C(=S)SC1(C)C (centres undefined)	i	i	i	i	i	i
CCOC(=O)c1c(N)sc(C(N)=O)c1C	i	i	i	i	i	i
CCCC1=Nc2cc(C(=O)NCCc3ccc(OC)c(OC)c3)ccc2Sc2ccccc21	nt	nt	nt	nt	i	nt
Cn1c(CCNC(=O)c2ccccc2F)nnc1SCC(=O)N1CCOCC1	nt	nt	nt	nt	i	nt
CCOC(=O)c1ccc(NC(=O)c2nsc3ccccc23)cc1	nt	i	nt	nt	45µM	nt
O=C(CCn1cnc2sc3c(c2c1=O)CCCC3)NC1CCS(=O)(=O)C1 (centres undefined)	nt	nt	nt	nt	i	nt
CCCC(C)NC(=O)c1ccccc1C (centres undefined)	nt	nt	nt	nt	i	nt
CC1=C[C@@H](CNCc2ccccc2)[C@H](C(C)C)C[C@H]1Cc1nc2c(C)cccc2[nH]1	nt	nt	nt	nt	63µM	nt
CC(=O)c1ccc(NC(=O)C2(c3ccccc3)CCCC2)cc1	nt	nt	nt	nt	i	nt
CCN(CC)CCn1c2ccccc2c(=O)c2c(O)ccc(O)c21	i	i	i	nt	25µM	nt
COc1ccc(NC(=O)CC2C(=O)N(c3ccc(Cl)cc3)C(=S)N2CCc2ccccn2)cc1 (centres undefined)	i	28µM	i	i	i	?
CCN1C(=O)C(CC(=O)Nc2ccc(OC)cc2)N(CCc2ccccc2F)C1=S (centres undefined)	i	?	i	i	?	i
SMILES	S-ASM inh	PINK1 modulator	CCT modulator	Mm-Cpn inhibitor	ALOX12 inh	p53 reactivation
COc1ccc(NC(=S)Nc2ccc3nsnc3c2)cc1	i	i	i	i	7.9µM	?
Fc1ccccc1COc1ccc(Br)cc1CNc1nn[nH]n1	nt	nt	nt	nt	i	nt
Cc1ccc2c(c1)C1CC(c3ccccc3Cl)=NN1C1(CCN(C)CC1)O2 (centres undefined)	nt	nt	nt	nt	i	nt
CN(CC(=O)Nc1ccc(F)c(F)c1)S(=O)(=O)c1cccs1	i	i	-40	i	i	i
N#C/C(=C/c1ccccc1OCc1ccccc1Cl)c1nc2ccccc2s1	nt	nt	nt	nt	i	nt
COc1ccccc1CNC(=O)Cn1ccc2cccc(OC)c21	nt	nt	nt	nt	i	nt
O=C(Cn1nc(-c2ccc(F)cc2)ccc1=O)NC1CCCc2c1[nH]c1ccccc21 (centres undefined)	nt	nt	nt	nt	35µM	nt
O=C(NC(=S)NNC(=O)c1ccco1)c1ccc(Br)cc1	i	i	i	i	28.2µM	i
CCN(CC)CCCNC(=O)c1nn(-c2ccc(OC)cc2OC)c(=O)c2ccccc12	i	i	i	i	i	i
O=C(CCS(=O)(=O)c1ccc2c(c1)NC(=O)CO2)NCc1ccccc1	i	i	-64.0	i	i	i
Cc1cn2c3c(=O)[nH]c(=O)n(C)c3nc2n1CCCN1CCN(c2ccccc2)CC1	nt	nt	nt	nt	i	nt
CC1(C)Cc2c(ccc3ccccc23)/C(=C/C#N)N1	i	i	i	i	40µM	i
CC(C)CCN1CCN(c2nc3c(c(=O)[nH]c(=O)n3C)n2Cc2ccc(Cl)c(Cl)c2)CC1	nt	nt	nt	nt	i	nt
CNC(=O)Cc1ccc(NC(=O)C=C(C)C)cc1	nt	nt	nt	nt	i	nt
CC(=O)c1c(N2CCN(c3ccccc3)CC2)nc(=S)n(-c2ccccc2)c1C	i	i	i	i	?	i
Cc1cc(/C=C/c2nc3c(ccc4ccccc43)s2)cc(C)c1O	nt	nt	nt	nt	6.3µM	nt
COc1ccc(-c2ccc(=O)n(CCNC(=O)Cc3ccc(Br)cc3)n2)cc1	nt	nt	nt	nt	i	nt
Cc1c(B2OC(C)(C)C(C)(C)O2)cnn1C	nt	nt	nt	nt	i	nt
Cc1ccc(N/N=C/c2cccc(C(F)(F)F)c2)cc1Cl	nt	nt	nt	nt	3.5µM	nt
COc1ccc(S(=O)(=O)N2CCCCC2)cc1NC(=S)Nc1ccccc1	i	i	i	i	i	i
Cc1ccc(Cn2cc(CN3CC(N4CCN(Cc5ccccc5F)CC4)CS3(=O)=O)nn2)cc1 (centres undefined)	nt	i	i	nt	i	nt
CC(C)NS(=O)(=O)c1ccc(C(=O)NCc2ccc(-c3nc4ccccc4s3)o2)cc1	nt	nt	nt	nt	25µM	nt
COc1ccccc1CCC(=O)N1CCC2(CC1)NC(=O)N(c1ccc(F)cc1)N2	nt	nt	nt	nt	3.2µM	nt
O=C(COC(=O)c1cn(-c2ccccc2)nc1-c1ccccc1)Nc1ncc(Cl)cc1Cl	i	i	i	i	25µM	i
O=C(NCCCSc1ccccc1)c1cc(Cl)ccc1O	i	18µM	i	i	?	i
CC1CCCC(NC(=O)COC(=O)c2ccc([N+](=O)[O-])o2)C1C (centres undefined)	i	i	-64	i	i	i
O=C(CSc1nnc(CNC(=O)c2ccco2)o1)Nc1ccc(OC(F)(F)F)cc1	i	i	-47	i	i	i
O=C(Cc1c(O)c2ccccc2oc1=O)c1ccc(C(F)(F)F)cc1	i	i	i	i	i	i
COCCn1c(C(=O)NCc2ccccn2)nc2ccccc2c1=O	nt	nt	nt	nt	i	nt
COc1ccc(CNC(=O)CC2C[C@H](C(=O)N(C(C)C)C(C)C)[C@@]3(C)c4[nH]c5ccccc5c4CCN3C2=O)cc1OC (some centres undefined)	i	i	-47	i	i	i
